Records with an inconclusive call do not appear. Entries that show only a call come without a potency. Calls of active or inactive are those of the source. Unless noted, calls come from the whole dose curve; as a rule, active = well fitted curve in the direction sought with a large enough effect; inconclusive = small, poorly fitted or top-dose-only effect, or another doubt; inactive = no such curve, though single readings can be large; an effect the other way counts as inactive or inconclusive.
Legend:
[1] = target: Cytochrome P450 3A4 (Homo sapiens) (UniProt P08684); assay: qHTS Assay for Inhibitors and Substrates of Cytochrome P450 3A4 (AID 884); note: series mostly up to about 57 µM; nearly all actives have a fitted effect of over 50% in size
Chain of Cytochrome P450 3A4 (Homo sapiens) (P08684 whole entry, looked up): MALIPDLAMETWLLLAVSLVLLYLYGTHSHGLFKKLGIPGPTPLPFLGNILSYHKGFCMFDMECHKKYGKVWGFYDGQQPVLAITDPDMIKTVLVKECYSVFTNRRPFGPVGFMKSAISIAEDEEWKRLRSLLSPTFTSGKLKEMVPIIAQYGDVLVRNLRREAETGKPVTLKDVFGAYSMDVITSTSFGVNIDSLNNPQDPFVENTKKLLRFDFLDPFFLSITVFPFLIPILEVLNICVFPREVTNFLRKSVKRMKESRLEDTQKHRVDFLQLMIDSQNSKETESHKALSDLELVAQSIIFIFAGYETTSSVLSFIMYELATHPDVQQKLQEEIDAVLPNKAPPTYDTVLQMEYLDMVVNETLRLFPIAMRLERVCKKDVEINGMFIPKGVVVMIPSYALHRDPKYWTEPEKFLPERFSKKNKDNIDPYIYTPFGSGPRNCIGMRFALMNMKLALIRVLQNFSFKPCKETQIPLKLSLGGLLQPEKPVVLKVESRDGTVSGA
Method in brief: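 20 nM human CYP3A4 with 25 uM Luciferin-PPXE (at KM) in 200 mM KPO4, preincubated 10 min with compound; NADPH regeneration started a 60 min RT reaction. Luciferin detected by luminescence, normalized to 57 uM ketoconazole as full inhibition.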

[2] = Confirmation and Secondary Assay for Modulators of Hemoglobin Beta Chain Splicing at IVS2 654 locus (AID 910);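 note: per-well total GFP intensity by laser scanning cytometry after 2-day treatment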
Method in brief: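 HeLa cells stably carrying EGFP interrupted by mutant beta-globin IVS2-654 intron (CMV-driven) were treated with compound for 2 days at 37C; corrected splicing was scored as total peak GFP intensity per well (488 nm excitation, 500-520 nm emission).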

[3] = Confirmation and Secondary Assay for Modulators of Hemoglobin Beta Chain Splicing at IVS2 705 locus (AID 930);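 note: HeLa cells stably expressing the EGFP-705 splicing reporter; GFP fluorescence per well restored by corrected splicing of the IVS2-705 intron in EGFP; series mostly up to about 46 µM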
Method in brief: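 Per-well GFP, captured at 1 x 8 µm resolution with 488 nm excitation, served as the read-out for HeLa EGFP-705 cells incubated 2 days with test compound versus DMSO.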

[4] = target: Glutathione peroxidase 1 (Homo sapiens) (UniProt P07203); assay: Primary qHTS Assay for Inhibitors of Recombinant Selenoprotein Glutathione Peroxidase 1 (GPX1) (AID 1845191); note: nearly all actives have a fitted effect of over 65% in size
Chain of Glutathione peroxidase 1 (Homo sapiens) (P07203 whole entry, looked up): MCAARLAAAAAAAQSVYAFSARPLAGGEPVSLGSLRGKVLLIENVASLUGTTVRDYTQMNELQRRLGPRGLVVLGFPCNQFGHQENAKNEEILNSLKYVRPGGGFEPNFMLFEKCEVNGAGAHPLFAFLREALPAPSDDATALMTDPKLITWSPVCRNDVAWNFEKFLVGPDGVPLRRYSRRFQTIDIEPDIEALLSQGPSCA
Method in brief: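 Recombinant GPX1 (10 nM final) was preincubated with compound for 30 min at room temperature, then reacted with 1 mM GSH, 0.5 mM CHP, 0.5 mM NADPH and 100 nM glutathione reductase; NADPH fluorescence (340/450 nm) was read at 0 and 15 min.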

[5] = target: Phospholipid hydroperoxide glutathione peroxidase GPX4 (Homo sapiens) (UniProt P36969); assay: Primary qHTS Assay for Inhibitors of Recombinant Selenoprotein Glutathione Peroxidase 4 (GPX4) (AID 1845192); note: nearly all actives have a fitted effect of over 65% in size
Chain of Phospholipid hydroperoxide glutathione peroxidase GPX4 (Homo sapiens) (P36969 whole entry, looked up): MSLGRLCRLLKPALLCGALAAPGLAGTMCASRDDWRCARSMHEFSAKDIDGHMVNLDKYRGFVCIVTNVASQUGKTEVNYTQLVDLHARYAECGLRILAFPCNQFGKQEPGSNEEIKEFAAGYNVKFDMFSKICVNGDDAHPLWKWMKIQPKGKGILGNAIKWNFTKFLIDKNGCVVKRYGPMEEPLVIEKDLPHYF
Method in brief: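 GR-coupled readout: 100 nM GR, 1 mM GSH, 0.5 mM NADPH; NADPH fluorescence (ex 340/em 450 nm) read at t=0 and after 15 min RT. GPX4 200 nM, preincubated 30 min with compound; substrate 0.5 mM CHP.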

[6] = qHTS drug screen for cell cycle checkpoint inhibitors in PARPi-resistant BRCA-mutant ovarian cancer cell lines. (AID 1963452; calls by dose curve); conditions: PEO1/OlaR viability, CellTiter-Glo luminescence, 96 h, stronger effect = lower value
Method in brief: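 PEO1, PEO4 and PEO1/OlaR ovarian cancer cells, 600 per well, exposed 96 h at 37C to a dilution series. Viability read by CellTiter-Glo luminescence, normalized to DMSO and empty wells; activity summarized as Z-AUC.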

SMILES	Potency [1]	Potency [2]	Potency [3]	Potency [4]	Potency [5]	Z-AUC [6]	Z-AUC ([6]; measured here: PEO1 parental Z-AUC)	Z-AUC ([6]; measured here: PEO4 Z-AUC)
CCCCCCCCCCCCC[N+](C)(C)Cc1ccccc1	inactive	inactive	inactive	inactive	inactive			
CCc1ccc(N(CC(C)C)S(=O)(=O)c2ccc(OCC3CCOCC3)c(CO)c2)cc1				inactive	inactive	-1.27 (inactive)	-0.28	-0.861
C#C[C@]1(O)CC[C@H]2[C@@H]3CCC4=CC(=O)CC[C@@H]4[C@H]3C(=C)C[C@@]21CC				inactive	inactive			
